According to PubChem BioAssay (NCI):
Compounds without any hit were thinned out: in the full panel of roughly 83,000, 20% have a hit.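 Cell lines were cultured in 96-well plates, exposed to a single compound concentration, and assessed for percent growth 48 hours later.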 Unmarked numbers belong to inactive results. Calls of active or inactive are those of the source. Rule for the calls: active = growth percent below 10; inactive = the rest.

Tests used:
Experiment in all cases: NCI-60 one-dose screen, 48 h (100 = growth as untreated, 0 = no growth, -100 = all killed)
Details in all cases: 10 µM unless noted
HCT-15 colon = tested on: HCT-15 colon
HT29 colon = tested on: HT29 colon
SNB-75 CNS = tested on: SNB-75 CNS
SNB-19 CNS = tested on: SNB-19 CNS
U251 CNS = tested on: U251 CNS
UACC-62 melanoma = tested on: UACC-62 melanoma
LOX IMVI melanoma = tested on: LOX IMVI melanoma
SK-MEL-28 melanoma = tested on: SK-MEL-28 melanoma
SK-MEL-5 melanoma = tested on: SK-MEL-5 melanoma
PC-3 prostate = tested on: PC-3 prostate

SMILES | growth (HCT-15 colon) | growth (HT29 colon) | growth (SNB-75 CNS) | growth (SNB-19 CNS) | growth (U251 CNS) [%] | growth (UACC-62 melanoma) | growth (LOX IMVI melanoma) | growth (SK-MEL-28 melanoma) | growth (SK-MEL-5 melanoma) | growth (PC-3 prostate)
CCSc1ccc(C2C(Br)C(=O)N2c2cc(OC)c(OC)c(OC)c2)cc1 (stereo not drawn) | 15.2% | 2.99% (active) | 51.1% | 33.4% | 12.1 | 29.6% | 25.7% | 56.7% |  | 
O=C1CCC23OC(c4ccccc4N12)C(O)C(O)C3O (stereo not drawn) | 109% | 91.6% | 113% | 101% | 105 | 98.5% | 100% | 118% | 111% | 
CC(=O)O[C@@H]1C[C@]2(C)[C@H]3[C@H](O)C[C@@H]4C5=CC(C)(C)CC[C@]5(C)CC[C@@]4(C)[C@]3(C)CC[C@H]2C(C)(C)[C@H]1O | 100% | 97.8% | 91.6% | 104% |  | 97.4% | 98.7% | 106% | 114% | 84.9%
O=C(O)c1cc(N=Nc2ccc(-c3ccc(N=Nc4c(S(=O)(=O)O)cc5ccc(Nc6ccccc6)cc5c4O)cc3)cc2)ccc1O | 100% | 99.9% | 85.2% | 102% | 103 | 93.7% | 95.6% | 107% | 106% | 
O=C(CSC(=S)N1CCCCC1)Nc1ccccc1 | 99.1% | 91.2% | 93.1% | 99.6% | 97.6 | 91.6% | 94.2% | 104% | 97.5% | 
COc1cc(NCC(=O)Nc2cc(Nc3cccc(C(F)(F)F)c3)ncn2)c(Cl)c(OC)c1Cl | 94% | 81.7% | 83.4% | 99.9% |  | 75.5% | 93.2% | 105% | 95.2% | 82.2%
COc1cc(C(=O)N2CCN(c3ccccc3OC)CC2)c(NC(=O)c2cnccn2)cc1OCc1ccccc1 | 81.9% | 106% | 102% | 85.9% |  | 73.3% | 75.5% | 132% |  | 70.9%
Fc1ccc(N/N=C/c2ccc(-n3cccn3)cc2)cc1 | 83% | 93.5% | 99.4% | 110% |  | 74.9% | 83.8% | 112% | 107% | 85.8%
CCOC(=O)c1c(C)nc2c(c1N)CC(=O)N2CCc1ccccc1 | 17.2% | 6.02% (active) | 80.1% | 22.4% |  | 32.1% | 9.25% (active) | 39.9% | 3.27% (active) | 
O=C(N/N=C/C[C@@H]1[C@@H](/C=C/[C@@H](O)COc2cccc(Cl)c2)[C@H](O)C[C@@H]1O)c1ccncc1 | 99.3% | 71.1% | 90.5% | 98.1% |  | 92.9% | 94.3% | 103% | 96.6% | 91%
CC[C@]12C=CCN3CC[C@@]4(c5cc(NC(=O)CCC(=O)O[C@H]6CC[C@H]7[C@@H]8CC[C@H]9CC(=O)CC[C@]9(C)[C@H]8CC[C@]67C)c(OC)cc5N(C)[C@H]4[C@@](O)(C(=O)OC)[C@@H]1OC(C)=O)[C@@H]32 | 58.2% | 39% | 57.1% | 84.7% |  | 81.2% | 78.1% | 92.5% | 54.4% | 47.7%
O=C(C[n+]1cccc2cc(Cl)ccc21)c1ccc2c(c1)CCCC2 | 95.5% | 5.56% (active) | 19.8% | 23.2% |  | 17.3% | 11.9% | 19.8% | -29% (active) | 16.1%
C(=C\c1cn(-c2ccccc2)nc1-c1ccccc1)/c1nnc(-c2c[nH]c3ccccc23)o1 | 69% | 39.7% | 17.6% | 60.5% |  | 95.4% | 47.6% | 53.2% | 59.4% | 26%
C=C1C(=O)O[C@H]2[C@H]1CC/C(C=Nc1c(N)cc(C(F)(F)F)cc1Br)=C\CC[C@@]1(C)O[C@@H]21 | -55.1% (active) | -36.4% (active) | 76.1% | 33.7% |  | 4.73% (active) | -74.4% (active) | -12.3% (active) | 33.7% | 6.24% (active)
COc1ccc(Cc2nc(C#N)c(N3CCN(c4ccc(F)cc4)CC3)o2)cc1 | 76% | 79.8% | 65.2% | 99.1% |  | 76.1% | 96.1% | 97.9% | 100% | 85.9%
C#CCN1C(=O)c2ccccc2N(CC#C)C12CCN(Cc1cn(CC(=O)Nc3ccccc3C(N)=O)nn1)CC2 | 86.8% | 85.1% | 78.3% | 90.5% |  | 74.3% | 87% | 93.4% | 76.9% | 83.7%
O=c1[nH]c2ccccc2cc1-c1nc2ccc(Cl)cc2[nH]1 | 23.5% | 53.1% | 45.1% | 75.5% |  | 43% | 42.4% | 72.4% |  | 26%
O=C1C(=O)c2c(nc3ccc(Br)cn23)-c2ccccc21 | -75.7% (active) | -29.1% (active) | -95.3% (active) | -86.4% (active) |  | -87.6% (active) | -76.6% (active) | -60% (active) | -97.6% (active) | -63.4% (active)

SMILES | growth (HCT-15 colon) | growth (HT29 colon) | growth (SNB-75 CNS) | growth (SNB-19 CNS) | growth (U251 CNS) [%] | growth (UACC-62 melanoma) | growth (LOX IMVI melanoma) | growth (SK-MEL-28 melanoma) | growth (SK-MEL-5 melanoma) | growth (PC-3 prostate)
C#Cc1ccccc1NC(=O)c1sc2nc3c(cc2c1N)CCCCCC3 | 70.2% | 36.3% | 39.2% | 76.5% |  | 91.8% | 22.8% | 91.1% | 89.6% | 77.4%
O=C1NN(c2ccccc2)C(c2ccc(Cl)cc2)N2CCC[C@H]12 (stereo partly drawn) | 92.9% | 101% | 75.6% | 94.6% |  | 87.3% | 87.8% | 104% | 96.1% | 99.6%
CCCCOc1nc2ccc(C)cc2cc1/C=C/C(=O)/C=C/c1ccc2c(c1)OCO2 | 97.8% | 63.6% | 97.1% | 92.9% |  | 75.6% | 77.3% | 109% | 77.6% | 72.4%
COc1ccc(-c2[nH]c3ccccc3c2C=C(C#N)C#N)cc1 | 18% | 10.3% | 0.534% (active) | 67% |  | 15.2% | 31.4% | 44.5% | 2.62% (active) | 
CCn1cc(C(=O)O)c(=O)c2cc(F)c(N3CCN(CC(=O)Nc4ccc(/C(C)=N/OC)cc4)CC3)cc21 | 90.5% | 94% | 76.8% | 91.7% |  | 90.5% | 80% | 100% | 96.4% | 85.5%
O=C1NCc2ccc3c(-c4cccc(Cl)c4)c[nH]c3c21 | 27.2% | 7.64% (active) | 13.2% | 28.6% |  | 27% | 35% | 62.2% | 31.2% | 17.2%
CC[C@]12C=CCN3CC[C@@]4(c5ccc(OC)cc5N(C)[C@H]4[C@@](O)(C(=O)OC)[C@@H]1OC(=O)CCC(=O)O[C@H]1CC[C@H]4[C@@H]5CC[C@H]6CC(=O)CC[C@]6(C)[C@H]5CC[C@]14C)[C@@H]32 | 15.1% | -2.17% (active) | 41.9% | 37.5% |  | 29.3% | 27.9% | 46.5% | 7.1% (active) | 12.3%
CCCCn1c2cc(OCc3cn(-c4ccc(Cl)cc4)nn3)ccc2c2ccnc(C)c21 | 17.7% | 6.28% (active) | 32.8% | 56.8% |  | 33% | 20.1% | 67.9% | 38.9% | 44.7%
CC(C)NS(=O)(=O)c1cccc(-c2ccc3c4c(n(CCCN(C)C)c(=O)c3c2)-c2ccccc2C4=O)c1 | 67.9% | -16.2% (active) | 88.9% | 110% |  | 106% | 100% | 99.5% | 94.1% | 99.8%
NC(=O)c1ccc(C2C3=C(CCCC3=O)OC3=C2C(=O)c2ccccc2C3=O)cc1 (stereo not drawn) | 53.8% | 29.7% | -1.57% (active) | 49.6% |  | -38.8% (active) | -19.3% (active) | 59.6% | -93.9% (active) | 12.3%
O=C1CC23OC4ON=C(Br)C4C2C(O)c2ccccc2N13 (stereo not drawn) | 99% | 90.5% | 79.9% | 105% |  | 94.3% | 88.8% | 114% | 111% | 94.4%
CCOC(=O)c1cnn(-c2nc(-c3ccc(F)cc3)c(C#N)c(N3CCOCC3)n2)c1N | 101% |  | 82.2% | 95.1% | 95.3 | 90.8% | 106% | 111% | 96.6% | 95.1%
OCCNc1nc(NCCO)nc(Nc2ccc(C3=NN(c4ccc(Cl)cc4)C(c4ccc(Cl)cc4)C3)cc2)n1 (stereo not drawn) | 48.4% | 30.5% | 51.1% | 78.1% |  | 77.9% | 28.2% | 54.4% |  | 
CO[C@@]12C=C[C@@]34CCC(=O)N3c3ccccc3[C@@H](O1)C4C2 | 104% | 101% | 90.5% | 99.1% |  | 94.5% | 96.9% | 113% | 104% | 100%
Cc1cc(O)cc(O)c1N=NC1=NCCS1 | 102% | 95.7% | 81.7% | 107% |  | 99.5% | 97.2% | 98.5% | 111% | 107%
CC1=C(CCCOC(=O)NCCCl)C2=C(C)C3(CC3)[C@@](C)(O)C(=O)C2=C1 | 24.9% |  | 58.3% | 57.3% | 54.2 | 49.9% | 61.1% | 69.3% | 7.89% (active) | 38%
Cn1c2c(c3ccc(-c4ccn[nH]4)cc3c1=O)C(=O)c1ccccc1-2 | 15.7% | 18.9% | 71% | 27.4% |  | 47.9% | 0.163% (active) | 88.6% | 21.1% | 63.2%
